Records with an inconclusive call do not appear. The source made the active and inactive calls. Rule as the data show it, unless noted: active = inhibition above about 30%; inactive = the rest.
Key:
[1] = reducers of endogenous Her2 protein level, primary screen, SKBR3 breast tumor cells, AlphaScreen, ATP viability (AID 461;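 active = Her2 level under about 52% in both replicate screens, with viability over 70% of control, limit read from the data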;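 as to Her2 level: lower value means less Her2 protein in the cells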;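 as to viability: percent of carrier control wells set as 100% viability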); settings: 18-24 h, measured here: SKBR3 viability, ATP luminescence, at 10 µM
[2] = target: Receptor tyrosine-protein kinase erbB-2 (Homo sapiens) (UniProt P04626); test: as above; settings: 18-24 h, at 10 µM, stronger effect = lower value
[3] = SK-BR-3 cell growth inhibitors, pilot screen, 24 h, human (AID 572;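 active = viability at or below 10% of carrier control in both of two separate runs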;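 also: compound exposure lasted between 18 and 24 h rather than exactly 24 h; 100% = carrier-treated control wells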); settings: SK-BR-3 viability, CellTiter-Glo luminescence, at 10 µM, stronger effect = lower value
[4] = HUVEC growth inhibition – cell-based, human, primary screen (AID 575;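 active = viability at or below 30% in both replicate assays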;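 also: 100% = median of untreated cell wells with 0.1% DMSO on each plate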); settings: HUVEC proliferation, CellTiter-Glo luminescence, 72 h; at 10 µM; stronger effect = lower value
[5] = growth inhibitors of H69AR lung tumor, primary screen, human, duplicate replicates (AID 580;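 active = viability at or under a set limit in both replicates, limit being median viability minus 3 SD, cut at about 48% in these data, passing the limit was not always enough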;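 also: 100% = mean luminescence of untreated wells and 0% = no signal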); settings: H69AR lung tumor cells viability, ATP luminescence, 72 h; at 10 µM; stronger effect = lower value
[6] = reversal of MRP1-mediated doxorubicin resistance, pilot screen, H69AR cells, doxorubicin co-treatment (AID 601;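 active = viability loss from added drug above about 55%, and viability with drug at most 40%, in both replicates, limit read from the data, passing the limit was not always enough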); settings: CellTiter-Glo, 72 h, at 10 µM; for differential viability (reversal): stronger effect = higher value
[7] = 384-well plate pilot, post-Golgi transport modulator project, inhibition of yeast transport mutant growth (AID 636; in the data active = inhibition above about 31%); settings: absorbance 615 nm, about 18 h, stronger effect = higher value
[8] = growth suppression of yeast trafficking mutant, preliminary HTS, modulators of trafficking downstream of Golgi apparatus project, 1536-format plate, OD 615 nm (AID 637); settings: yeast transport mutant growth, absorbance 615 nm, 18 h; stronger effect = higher value
[9] = OD615 S. cerevisiae growth inhibition, permissive medium, pilot counter-assay, permissive growth control for S. cerevisiae lifespan shortening project (AID 705;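 active = growth inhibition above 25% in both replicates, a cutoff set 3 SD above the mean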); settings: OD615, 24 h, at 10 µM, stronger effect = higher value
[10] = Restrictive medium S. cerevisiae growth inhibition, OD615, pilot screen of yeast lifespan reduction project, restrictive growth control (AID 706;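 active = growth inhibition above a set limit, 3 SD over mean compound inhibition, in both replicates, cut at about 43% in these data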;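 also: modified DeaD lifespan yeast strain shifted to restrictive glucose medium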); settings: OD615, 48 h, at 10 µM, stronger effect = higher value
[11] = viability gain of MRP-1-high H69AR cells under doxorubicin, pilot screen, MRP-1 activator project, CellTiter-Glo, duplicate (AID 807;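 active = viability increase at or above a cutoff of the median across tested compounds plus 3 SD, cut at about 8.5% in these data, passing the limit was not always enough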;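 also: compound pretreatment 18-22 h then 72 h combined with doxorubicin; 0% = doxorubicin alone and 100% = vehicle without doxorubicin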); settings: H69AR viability with doxorubicin, CellTiter-Glo luminescence; at 10 µM; stronger effect = higher value
[12] = growth suppression of beta-catenin knockout HCT116, pilot screen, human colon tumor cells (AID 823;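 active = cell viability at or below a set limit in both duplicate runs, the limit being the all-compound median minus 4 SD, cut at about 23% in these data, passing the limit was not always enough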;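 also: 0% = wells killed by 20 µM Hyamine and 100% = untreated DMSO cell wells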); settings: CellTiter-Glo, 60 h, at 10 µM, stronger effect = lower value
[13] = growth suppression of PTEN-deleted HCT116, pilot screen, cell-based, HCT116 clonal line, CellTiter-Glo (AID 824;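 active = viability at or below 27.92% in each of two runs, the all-compound median minus 4 SD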;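 also: 0% = 20 µM Hyamine control and 100% = vehicle cell control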); settings: 60 h, at 10 µM, stronger effect = lower value
[14] = inhibitors of the yeast RAM network, pilot screen, dse1pr::URA3 reporter, 5-FOA selection (AID 869;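 active = inhibition over a set limit, the all-compound mean plus 3 SD, in both replicate runs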;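 also: 0% = DMSO wells with no growth and 100% = 10 µM 1-NA-PP1 with full growth; RAM network block rescues cells from 5-FOA so hits raise OD615 growth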); settings: S. cerevisiae dse1pr::URA3 5-FOA growth, OD615, 2 d; at 10 µM; stronger effect = higher value; strain carries analog-sensitive mutant Cbk1 kinase
[15] = RAM signaling pathway blockade in yeast – S. cerevisiae, Pdr1DBD-CYC8 efflux-inhibited sensitized strain, primary screen (AID 1298;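 active = RAM network inhibition above 8.4% in each of two replicates, 3 SD over the compound average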;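 also: 0% = DMSO untreated cells without growth and 100% = 10 µM 1-NA-PP1 full growth; higher means more yeast growth rescued from 5-FOA killing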); settings: S. cerevisiae cbk1-as DSE1-URA3 strain, 5-FOA growth OD615, 2 d; at 50 µM; stronger effect = higher value
[16] = H69AR cells + 2 uM doxorubicin, measured here: viability with 2 uM doxorubicin, stronger effect = lower value
[17] = H69AR cells, compound alone cytotoxicity

Sequence of Receptor tyrosine-protein kinase erbB-2 (Homo sapiens) (P04626 whole entry, looked up): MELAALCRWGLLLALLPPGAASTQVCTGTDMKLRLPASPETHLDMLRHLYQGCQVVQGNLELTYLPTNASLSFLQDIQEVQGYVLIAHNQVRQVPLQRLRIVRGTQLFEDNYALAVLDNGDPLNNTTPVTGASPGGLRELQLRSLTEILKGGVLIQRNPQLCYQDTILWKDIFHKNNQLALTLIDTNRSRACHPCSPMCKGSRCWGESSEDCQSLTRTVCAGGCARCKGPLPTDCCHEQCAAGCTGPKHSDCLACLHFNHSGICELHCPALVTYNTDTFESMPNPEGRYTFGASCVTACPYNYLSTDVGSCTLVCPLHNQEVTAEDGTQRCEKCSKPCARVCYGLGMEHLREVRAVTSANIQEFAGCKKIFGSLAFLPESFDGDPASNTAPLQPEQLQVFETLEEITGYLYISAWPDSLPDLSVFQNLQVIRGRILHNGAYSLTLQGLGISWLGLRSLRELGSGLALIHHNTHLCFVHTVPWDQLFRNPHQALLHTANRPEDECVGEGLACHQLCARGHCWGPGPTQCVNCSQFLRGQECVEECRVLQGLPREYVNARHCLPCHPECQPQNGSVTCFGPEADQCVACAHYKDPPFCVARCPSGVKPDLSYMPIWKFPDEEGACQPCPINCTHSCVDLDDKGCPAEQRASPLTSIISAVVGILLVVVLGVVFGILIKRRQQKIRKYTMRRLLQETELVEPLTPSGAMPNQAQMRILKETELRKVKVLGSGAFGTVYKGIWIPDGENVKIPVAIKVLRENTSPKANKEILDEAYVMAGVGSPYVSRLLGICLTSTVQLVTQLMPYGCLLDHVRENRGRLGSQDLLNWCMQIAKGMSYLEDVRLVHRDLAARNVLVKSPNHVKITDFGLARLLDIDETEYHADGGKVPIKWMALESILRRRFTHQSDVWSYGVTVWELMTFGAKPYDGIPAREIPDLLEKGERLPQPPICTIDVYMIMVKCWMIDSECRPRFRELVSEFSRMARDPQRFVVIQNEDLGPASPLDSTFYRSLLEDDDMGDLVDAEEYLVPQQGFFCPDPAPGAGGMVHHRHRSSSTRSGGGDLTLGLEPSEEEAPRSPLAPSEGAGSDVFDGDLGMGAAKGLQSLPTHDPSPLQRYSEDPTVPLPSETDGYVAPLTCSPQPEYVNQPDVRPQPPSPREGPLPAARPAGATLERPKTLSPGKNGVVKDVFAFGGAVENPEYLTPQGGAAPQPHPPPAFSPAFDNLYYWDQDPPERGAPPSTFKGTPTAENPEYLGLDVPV

Compound | viability [1] | Her2 level [2] | viability [3] | viability [4] | viability [5] | differential viability (reversal) ([6]; H69AR cells + 2 uM doxorubicin) | viability [6, 16] | viability [6, 17] | inhibition [7] | inhibition [8] | growth inhibition [9] | growth inhibition [10] | viability increase [11] | viability [12] | viability [13] | inhibition [14] | RAM network inhibition [15]
Cc1nc2c(-c3ccc(F)cc3)c(C)nn2c(C)c1CCC(=O)NC(C)CCc1ccco1 (stereo not drawn) | 102% | 59% (inactive) | 102% (inactive) | 63.1% (inactive) | 91.2% (inactive) | 10.4% (inactive) | 80.9% | 91.2% | -0.64% (inactive) | 7.83% (inactive) | 2.17% (inactive) | -4.76% (inactive) | -1.56% (inactive) | 75% (inactive) | 82.3% (inactive) | 0.865% (inactive) | 1.03% (inactive)
Cc1cc2cc(CCNC(=O)CC(C)C)c(=O)[nH]c2cc1C | 102% | 128% (inactive) | 102% (inactive) | 93.3% (inactive) | 90.2% (inactive) | 0.865% (inactive) | 89.4% | 90.2% | -3.73% (inactive) | 5% (inactive) | -7.38% (inactive) | -5.57% (inactive) | -0.47% (inactive) | 104% (inactive) | 97.7% (inactive) | 0.365% (inactive) | 0.73% (inactive)
O=C(c1ccc2nc(N3CCCCC3)sc2c1)N1CCN(c2ccccn2)CC1 | 87% | 102% (inactive) | 87% (inactive) | 68.1% (inactive) | 102% (inactive) | 2.3% (inactive) | 100% | 102% | -1.54% (inactive) | 1% (inactive) | 2.65% (inactive) | -0.825% (inactive) | 0.27% (inactive) | 106% (inactive) | 98.6% (inactive) | 2.38% (inactive) | -1.58% (inactive)
COC(=O)C(C)Sc1nc2c(c(=O)n1-c1ccccc1)SCC2 (stereo not drawn) | 102% | 77.5% (inactive) | 102% (inactive) | 84.3% (inactive) | 94.9% (inactive) | -12.1% (inactive) | 107% | 94.9% | -6.99% (inactive) | -4.44% (inactive) | -12.1% (inactive) | -4.13% (inactive) | -1.78% (inactive) | 87.1% (inactive) | 90.8% (inactive) | 1.94% (inactive) | 4.56% (inactive)
COc1ccc(NC(=O)C2CCCN(S(=O)(=O)c3cccc4cccnc34)C2)cc1OC (stereo not drawn) | 82% | 106% (inactive) | 82% (inactive) | 75.4% (inactive) | 67.5% (inactive) | -6.73% (inactive) | 74.2% | 67.5% | -4.13% (inactive) | 1.67% (inactive) | -1.21% (inactive) | 0.31% (inactive) | -2.32% (inactive) | 80.3% (inactive) | 78.6% (inactive) | 2.09% (inactive) | 2.55% (inactive)
CC(C)(O)C#Cc1ccc(C(=O)N2CCN(C(=O)c3ccco3)CC2)cc1 | 102% | 88% (inactive) | 102% (inactive) | 108% (inactive) | 96.9% (inactive) | 8.95% (inactive) | 87.9% | 96.9% | -3.87% (inactive) | 2.74% (inactive) | -17.3% (inactive) | -11.2% (inactive) | -0.62% (inactive) | 92.4% (inactive) | 99.8% (inactive) | 0.66% (inactive) | 2.19% (inactive)
COCCNC(=O)CN1CCN(Cc2cccc(Cl)c2)C1=O | 102% | 112% (inactive) | 102% (inactive) | 99.3% (inactive) | 103% (inactive) | 17.5% (inactive) | 85.4% | 103% | -5.47% (inactive) | -3.93% (inactive) | 6.16% (inactive) | 1.19% (inactive) | -0.8% (inactive) | 102% (inactive) | 95.5% (inactive) | 0.485% (inactive) | -0.14% (inactive)
Cn1c(=O)cc(NCCc2ccccc2)[nH]c1=O | 97% | 93.5% (inactive) | 97% (inactive) | 50.3% (inactive) | 42.9% (active) | -37.3% (inactive) | 80.2% | 42.9% | -1.82% (inactive) | -8.36% (inactive) | -9.86% (inactive) | 2.05% (inactive) | -5.4% (inactive) | 87.5% (inactive) | 88.3% (inactive) | 0.595% (inactive) | 3.06% (inactive)
Cc1cc(=O)oc2c1c(C)nn2-c1ccc(C(=O)OC(C)C)cc1 | 83.5% | 83.5% (inactive) | 83.5% (inactive) | 99% (inactive) | 96.9% (inactive) | 2.41% (inactive) | 94.5% | 96.9% | -0.13% (inactive) | 1.15% (inactive) | -4.51% (inactive) | 3.34% (inactive) | -3.1% (inactive) | 97.3% (inactive) | 87.4% (inactive) | 0.78% (inactive) | 1.04% (inactive)
CCOc1ccc(NC(=O)CN2C(=O)C3CCCN3C2=O)cc1 (stereo not drawn) | 85% | 106% (inactive) | 85% (inactive) | 94.6% (inactive) | 101% (inactive) | 3.86% (inactive) | 97.5% | 101% | -2.53% (inactive) | 3.67% (inactive) | -4.76% (inactive) | -13.8% (inactive) | -0.9% (inactive) | 102% (inactive) | 97.1% (inactive) | -0.315% (inactive) | 2.93% (inactive)
CCN(CC)C(=O)Oc1ccccc1NC(C)=O | 102% | 92% (inactive) | 102% (inactive) | 107% (inactive) | 90.5% (inactive) | -0.19% (inactive) | 90.7% | 90.5% | -5.14% (inactive) | -3% (inactive) | 1.79% (inactive) | -2.54% (inactive) | -0.54% (inactive) | 92.2% (inactive) | 96.1% (inactive) | 0.84% (inactive) | -0.6% (inactive)
CCCCn1c(CN2CCN(c3ccccc3)CC2)nc2c1c(=O)n(C)c(=O)n2C | 89% | 105% (inactive) | 89% (inactive) | 85.7% (inactive) | 85.6% (inactive) | 19.2% (inactive) | 66.4% | 85.6% | -2.27% (inactive) | -3.67% (inactive) | -4.55% (inactive) | 1.55% (inactive) | -3.11% (inactive) | 36.1% (inactive) | 65.2% (inactive) | 0.475% (inactive) | 2.8% (inactive)
Cc1ccc(OCC(O)CN2C(=O)NC(C)(C)C2=O)cc1C (stereo not drawn) | 105% | 94.5% (inactive) | 105% (inactive) | 88% (inactive) | 102% (inactive) | 15.8% (inactive) | 86.4% | 102% | -5.73% (inactive) | 5.08% (inactive) | -11.3% (inactive) | -19.3% (inactive) | -0.62% (inactive) | 105% (inactive) | 94% (inactive) | 0.65% (inactive) | 4.18% (inactive)
CCC1CCCCN1CCNS(=O)(=O)c1ccc2c(c1)oc(=O)n2C (stereo not drawn) | 91.5% | 84.5% (inactive) | 91.5% (inactive) | 79.8% (inactive) | 85.2% (inactive) | 0.025% (inactive) | 85.1% | 85.2% | -1.28% (inactive) | 0.67% (inactive) | -0.855% (inactive) | -5.11% (inactive) | -2.8% (inactive) | 97.9% (inactive) | 95.1% (inactive) | 2.01% (inactive) | -1.43% (inactive)
CCCCn1c2c(c3ccccc31)CCc1nonc1-2 | 107% | 108% (inactive) | 107% (inactive) | 89.6% (inactive) | 103% (inactive) | -2.16% (inactive) | 105% | 103% | -0.77% (inactive) | -3.67% (inactive) | -8.86% (inactive) | -29.4% (inactive) | 1.75% (inactive) | 80.4% (inactive) | 78.4% (inactive) | 2.28% (inactive) | 2.83% (inactive)
COc1ccc(C2C(C(=O)N3CCC(C)CC3)c3ccccc3C(=O)N2C)cc1 (stereo not drawn) | 109% | 112% (inactive) | 109% (inactive) | 108% (inactive) | 94.9% (inactive) | -1.18% (inactive) | 96.1% | 94.9% | 1.23% (inactive) | 9.84% (inactive) | -17% (inactive) | -12% (inactive) | -2.5% (inactive) | 83.3% (inactive) | 82.9% (inactive) | 2.41% (inactive) | 7.41% (inactive)
CN(C)CCN1C(=O)C(O)=C(C(=O)c2cc3ccccc3o2)C1c1ccc(N(C)C)cc1 (stereo not drawn) | 98.5% | 105% (inactive) | 98.5% (inactive) | 94.1% (inactive) | 90.2% (inactive) | 1.66% (inactive) | 88.5% | 90.2% | -3.47% (inactive) | 1.17% (inactive) | -14.2% (inactive) | -14.1% (inactive) | -0.2% (inactive) | 105% (inactive) | 103% (inactive) | 0.685% (inactive) | 2.42% (inactive)
O=C(Nc1c(C(=O)NCc2ccco2)cnn1-c1ccccc1)c1ccc(F)cc1 | 95.5% | 116% (inactive) | 95.5% (inactive) | 91.9% (inactive) | 96.9% (inactive) | 4.25% (inactive) | 92.6% | 96.9% | -0.26% (inactive) | -6% (inactive) | -0.04% (inactive) | 13.1% (inactive) | -5.34% (inactive) | 101% (inactive) | 96.8% (inactive) | -0.12% (inactive) | 0.53% (inactive)
COc1ccc(S(=O)(=O)N2CCN(c3ccc(C)cc3C)CC2)cc1OC | 94.5% | 93.5% (inactive) | 94.5% (inactive) | 73.8% (inactive) | 97.2% (inactive) | -0.96% (inactive) | 98.2% | 97.2% | -5.87% (inactive) | 2.5% (inactive) | 0.1% (inactive) | 4.36% (inactive) | -0.07% (inactive) | 50.6% (inactive) | 72.2% (inactive) | 2.41% (inactive) | 1.74% (inactive)

Reference: PubChem BioAssay
